Only a selection was taken, and hits are over-represented in it overall.
Pf Dd2 inh: Plasmodium falciparum Dd2 growth inhibition; Potency, µM (titrated, usually from 28.9 µM), inactives show top-dose activity, negative = inhibition, actives largely listed as inhibitors; 4.3% of 120,000 active; AID 1347417; P. falciparum Dd2 growth, SYBR Green, 72 h; active = well fitted inhibition curve with a large enough effect;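 also: plate controls were DMSO vehicle for no effect and reference drug for full effect; nearly all actives have a fitted effect of over 65% in size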
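Infected erythrocytes (Dd2, 0.3% parasitemia, 2.5% hematocrit final) are added to compound in RPMI-1640/Albumax II medium, grown 72 h at 37C in low oxygen, then lysed with saponin/Triton-X containing SYBR Green and read by fluorescence.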
Numbers without * were called inactive; i = inactive; [ ] = remark or other dose. Potency is read from the fitted curve at half-maximal effect.

SMILES	Pf Dd2 inh
CC(C)CCN(C)Cc1cccn1C	i
Cc1nc2c(c(C)nn2-c2ccccc2)c(C)c1CCC(=O)NCc1ccccc1	-27.3%
Cc1cncc(C(=O)N2CCC3(CC2)CN(C2CCC2)CC3CO)c1 (stereo unspecified)	9.0%
Cn1nccc1CN1CC(Oc2ccc3c(c2)OCO3)C1	-5.9%[44.1 µM]
CS(=O)(=O)N1CCCCCNC(=O)CC1c1ccccc1 (stereo unspecified)	0.0%
O=C(C[C@@H]1C[C@H]2O[C@H](CNC3CCC(F)(F)CC3)[C@@H](O)[C@H]2O1)N1CCOCC1	6.5%[44.1 µM]
COc1cccc(CNC(=O)[C@@H]2C[C@@H](O)CN2C2CCN(C(=O)CC3CCCC3)CC2)c1	i
CC(C)c1ccc(-c2noc(SCC(=O)N3CCCCC3C)n2)cc1 (stereo unspecified)	2.24µM*
c1ccc(OCCn2c(COc3ccccc3)nc3ccccc32)cc1	i
COc1ccc(C(=O)N2CCOCC3(CN(Cc4cc(F)cc(F)c4)C3)C2)c(OC)n1	i
COc1cccc2c1Oc1nc(-c3ccccc3)nc(SCC(=O)N3CCCCC3)c1C2	-22.9%
COc1ccc(-c2onc(C)c2C(=O)NCCCCc2ccccc2)cc1	-13.1%
Cc1ccc(C)c(S(=O)(=O)NCCn2c(C)cnc2C2CCC2)c1	-14.5%
CCN1CCN(c2cc(C)c3cc(NC(=O)c4ccc(OC)c(OC)c4)ccc3n2)CC1	2.82µM*
CC1(C(=O)NCCCc2ccccc2)CCCCC(=O)N1 (stereo unspecified)	i
CN1C[C@@H](CO)[C@H](NC(=O)c2ccccc2)C1	11.5%
N#Cc1ccc(S(=O)(=O)N2CCCCCNC(=O)[C@@H]3CCCC[C@@H]32)cc1	10.4%
COc1ccc(C2=NOC3(CCN(Cc4cccc5ccccc45)C3)C2)cc1 (stereo unspecified)	i
CC(=O)NC1(C)CCCN(Cc2cc(Br)cs2)C1 (stereo unspecified)	i
Cc1ccc2nc(-c3cccc(NC(=O)CSc4ccc(Cl)cc4)c3)oc2c1	11.2µM*
COc1cccc(-c2nc(C3CC(=O)N(c4ccc(F)cc4)C3)no2)c1 (stereo unspecified)	30.7%
CN1C[C@@H](NC(=O)c2ccc(F)cc2)C[C@H]1c1nc(-c2cncnc2)no1	i
Cc1nc(C2CC(O)C2)cc(N(C)Cc2ccc3c(c2)OCO3)n1 (stereo unspecified)	-2.5%
COc1cccc(NC(=O)c2cc3c(N4CCCC4)nc(C)cn3n2)c1	-5.1%
O=C(NC1CCCCC1)N[C@H]1CCN2C(=O)c3ccc(Cl)cc3NC(=O)[C@H]12	i
SMILES	Pf Dd2 inh
O=S(=O)(c1ccc(-c2csc(=Nc3ccc(OC(F)(F)Cl)cc3)n2CCCO)cc1)N1CCCC1	11.2µM*
O=C(CSc1ccc(Cl)cc1)N[C@@H]1COCC[C@@H]1OCC1CC1	-18.3%
CCOc1ccc(-c2nc3c(c(SCC(=O)Nc4ccccc4C)n2)Cc2ccccc2O3)cc1	-6.2%
COc1ccc2[nH]cc(CCNC(=O)c3cnn(-c4ccc(C)cc4)c3C3CCN(C(=O)OC(C)(C)C)CC3)c2c1	3.16µM*
Cc1ccsc1C(=O)N1CC(c2nnc(-c3ccncc3)o2)C2(CCOCC2)C1 (stereo unspecified)	-24.4%
Cc1cnc(CC2CCN(C(=O)C3CC3)CC2)n1Cc1ccccc1	6.31µM*
Cc1cc2cc(-c3c(C)noc3C)nc(NC3CCN(C)CC3)c2o1	10µM*
Cn1c(=O)oc2cc(S(=O)(=O)N3CCc4c(nc[nH]c4=O)C3)ccc21	-22.9%
COc1ccc(-n2ncc(C(=O)Nc3ccc4c(c3)OCO4)c2C2CCN(C(=O)OC(C)(C)C)CC2)cc1	6.31µM*
CC(=O)c1ccc(NC(=O)O[C@@H]2CO[C@H]3[C@@H]2OC[C@@H]3n2nnnc2-c2ccc(CN3CCOCC3)cc2)cc1	i
CC1=C[C@@H](CN)[C@H](C(C)C)C[C@H]1Cc1nc2ccccc2[nH]1	i
CC(=O)Nc1cccc(-c2cnc3n[nH]c(-c4ccc5c(c4)OCO5)c3n2)c1	2.51µM*
O=C(O)Cn1nc(C2CCOCC2)nc1CC1NC(=O)NC1=O (stereo unspecified)	-0.5%
CCCCCC(=O)Nc1nc2c(s1)C[C@@H]1[C@](C)(CO)[C@H](O)CC[C@@]1(C)[C@@H]2CC(=O)N[C@@H](CO)CC(C)C	i
COc1ccc(CNC(=O)c2noc(-c3ccc(C)cc3)n2)cc1OC	-20.8%
O=C1Cc2c(-c3cccc(C(F)(F)F)c3)n[nH]c2CN1Cc1ccccc1	i
O=C(OCc1ccccc1)N1CCC(Oc2cnc3c(ccn3-c3cncnc3)c2)CC1	i
CCc1nc2c(c(-c3ccc(Cl)cc3)n1)CN(C(=O)c1ccccc1F)CC2	-11.4%
COc1ccc(CN2Cc3cc(NC(=O)c4ccccc4F)ccc3OC(C)C2=O)c(OC)c1 (stereo unspecified)	3.16µM*
CC1CCCCN1Cc1c(O)ccc2c(=O)c(-c3ccccc3)coc12 (stereo unspecified)	10µM*
Cc1cc2cc(-c3c(C)noc3C)nc(N(C)CCN(C)C)c2o1	2µM*
O=C1NCC2(CCN(C(=O)c3cn(CCC4CCCCN4)nn3)CC2)O1 (stereo unspecified)	-11.3%
CCOc1cccc(CN2CCC(C(Cc3ccccc3F)N(C)C(=O)c3cccs3)CC2)c1O (stereo unspecified)	-27.3%
CN1CCc2[nH]cnc2C12CCN(C(=O)Cc1ccc(F)cc1Cl)CC2	-2.3%
CCOC(=O)c1cc(-c2ccccc2)n(CC(=O)NCc2ccccc2)c1C	12.2%
SMILES	Pf Dd2 inh
COC1CN(C2CCNCC2)C12CCOCC2 (stereo unspecified)	5.9%
O=C(Nc1ccccc1)N1CC(Oc2ccc(-c3noc(-c4ccncc4)n3)cc2)C1	-17.9%
Cc1ccc(N2CCC(NS(=O)(=O)c3cn(C)c(C)n3)C2=O)cc1C (stereo unspecified)	-6.7%
O=C(NCc1ccsc1)C1CN(c2cccc(Cl)c2)C(=O)N1 (stereo unspecified)	1.6%[44.1 µM]
Cn1cc(-c2ccc(CO)cc2)c2nc(COc3ccccc3)cn2c1=O	-5.1%[44.1 µM]
CCCn1ccnc1CN1C[C@@H](NC(=O)c2ccon2)C[C@H]1C(=O)NCC	-3.1%
CCn1ccc(C(=O)N2CCC3(CC2)NCCc2c3[nH]c3ccccc23)n1	-27.6%
O=C(Nc1ccc(-c2nnc3n2CCCC3)cc1)c1ccncc1	i
C[S+](=O)([O-])c1ccc(-c2nccc3c(=O)cc(-c4ccncc4)oc23)cc1	i
Cn1cc(CN2CCNc3cc(Nc4cccnc4)ncc3C2)cn1	-0.9%[44.1 µM]
O=C(c1ccc(Br)cc1)N1CCc2[nH]nc(C(=O)N3CCOCC3)c2C1	-13.8%
CC(C)N1CCN(C(=O)CN2CC3CC(C2)[C@H]2CCCC(=O)N2C3)CC1 (stereo partly specified)	-4.4%
CCNC(=O)N1CCCC(c2nn(C)c(=O)n2C2CCCC2)C1 (stereo unspecified)	38.4%
Cc1ccc(C)c(N2CCN(C(=O)CN3CCSc4ccccc43)CC2)c1	7.0%
COCC(=O)N1CC[C@H]2COC(=O)N2c2cc(F)ccc2C1	7.4%[44.1 µM]
CC(C)(C)C(=O)N1CCC2(CC1)C(=O)N(CC(=O)Nc1cccc(Cl)c1)CN2c1ccccc1	3.98µM*
CCOCCCNC(=O)N1CCOc2ccc(CN3CCc4ccccc4C3)cc2C1	-5.0%
COCc1noc([C@@H]2CN(Cc3cccc(F)c3)C[C@H]2COC)n1	17.1%
Cn1nc(C2CCNC2)c2c(C(=O)N3CCOCC3)cc(C3CC3)nc21 (stereo unspecified)	18.9%
O=C(c1ccc[n+]([O-])c1)N1CCC2(CCCN(CC3CCCCC3)C2=O)C1 (stereo unspecified)	2.3%
O=C(O)C1=NOC2CN(CC3CCCCC3)CC12 (stereo unspecified)	4.4%[44.1 µM]
CCOc1ccccc1N1CC(c2nc3ccccc3n2CCCCOc2cc(C)ccc2C)CC1=O (stereo unspecified)	-11.8%

Screens deposited in PubChem BioAssay by National Center for Advancing Translational Sciences (NCATS).
